One may read the inhibition as the drop in the measured response relative to a control, in per cent.

In all, about 360,000 compounds went through this assay and about 350 (0.097%) were called active. Shown is part of a subset that was picked to be rich in actives. A number with no mark means an inactive call. Rule as the data show it: active = inhibition above about 16% (passing the limit was not always enough); inconclusive = no clear call, values can overlap the other calls; inactive = below that.

This assay has as its system UDP-N-acetylbacillosamine N-acetyltransferase PglD (Campylobacter jejuni). Put plainly: blockers of PglD enzyme activity – biochemical, DTNB colorimetric, single point, primary screen (AID 602405). Conditions: purified PglD enzyme, DTNB colorimetric CoA detection; at 12.5 µM; hits give high values.
Consider `COc1ccc(-c2ccc3c(c2)O[C@@H](CN(C)CC2CCOCC2)[C@@H](C)CN([C@@H](C)CO)S3(=O)=O)cc1`, for which the inhibition is -0.251%.

In the case of `Cc1ccc(S(=O)(=O)Nc2ccc3c(c2)C(=O)N([C@H](C)CO)C[C@H](C)[C@@H](CN(C)C(=O)NC(C)C)OCCCC[C@@H](C)O3)cc1`, the inhibition is -2.85%.

In the case of `Cc1ccc(C(=O)N/C(=C/c2cccnc2)C(=O)O)cc1`, the inhibition is -2.85%.

As for `C[C@H]1CN([C@@H](C)CO)C(=O)c2cc(-c3cccc(F)c3)cnc2O[C@@H]1CN(C)Cc1cncnc1`, the inhibition was 4.73%.

Turning to `C=CCOC(=O)C1=C(C)NC(SCC(=O)OCC)=C(C#N)C1c1ccc(C)cc1` (stereo unspecified), the inhibition was 25.9% (active).

In the case of `C[C@H](CO)N1C[C@H](C)[C@@H](CN(C)Cc2ccc3c(c2)OCO3)Oc2c(NC(=O)C3CCOCC3)cccc2C1=O`, the inhibition was -0.262%.

For `CCCC(=O)Nc1ccc2c(c1)C(=O)N(C)[C@H]1CC[C@@H](CC(=O)NCc3cccc(F)c3)O[C@H]1CO2`, the inhibition is 0.49%.

`CC=Cc1ccc2n(c1=O)C[C@@H]1[C@@H](CO)[C@H](C(=O)NCc3cccc(OC)c3)N[C@H]21` (mixture of isomers): the inhibition was 0.651%.

`O=C(C[C@H]1CC[C@H](NC(=O)Nc2ccc(C(F)(F)F)cc2)[C@H](CO)O1)NCCN1CCCC1`: the inhibition was -2.91%.

`CN(C)/C=C1\C=C(c2ccccc2)OC1=O`: the inhibition was -0.491%.

Consider `CC(C)C#Cc1ccc([C@@H]2[C@@H](CO)N3CCCCN(C(=O)c4ccc5c(c4)OCO5)C[C@H]23)cc1`, for which the inhibition was -1.45%.

For `CCCOc1ccc(F)cc1-c1cc(C(=O)Nc2ccc(F)cc2)[nH]n1`, the inhibition is 21.5% (active).

As to `Cc1noc(C)c1NC(=O)N(C)C[C@@H]1Oc2ccc(NS(C)(=O)=O)cc2C(=O)N([C@H](C)CO)C[C@@H]1C`, the inhibition was -1.3%.

In the case of `CCCNC(=O)N1C[C@@H](O)COC[C@@H]2O[C@@H](CC(=O)O)CC[C@H]21`, the inhibition is -1.59%.

Consider `CN(C)Cc1cn(CC[C@H]2CC[C@H](NC(=O)Nc3ccccc3F)[C@@H](CO)O2)nn1`, for which the inhibition is -0.499%.

Consider `Cc1ccc(S(=O)(=O)N2CCC(C(=O)N3CCCCCCC3)CC2)cc1`, for which the inhibition is -2.53%.

On to `Cc1ccccc1-c1ccc2c(c1)O[C@H](CN(C)C)[C@H](C)CN([C@@H](C)CO)S2(=O)=O`, for which the inhibition was 4.9%.

With `C[C@H](CO)N1C[C@H](C)[C@H](CN(C)S(=O)(=O)c2cn(C)cn2)OCCCC[C@H](C)Oc2ccc(N(C)C)cc2C1=O`, the inhibition is -2.91%.

With `Cc1ccc(CN(CC(=O)NCC2CCCO2)S(=O)(=O)c2ccc(C)cc2)cc1` (stereo unspecified), the inhibition is -1.95%.

With `C[C@H]1CN([C@@H](C)CO)C(=O)c2cccc(NC(=O)C3CCOCC3)c2O[C@H]1CN(C)S(C)(=O)=O`, the inhibition is -0.415%.

In the case of `COc1ccc(NC(=O)Nc2cccc3c2O[C@H](CN(C)S(=O)(=O)c2ccc(F)cc2)[C@H](C)CN([C@H](C)CO)C3=O)cc1`, the inhibition was 2.54%.

On to `CCC(=O)Nc1ccc2c(c1)C(=O)N(C)C[C@@H](OC)[C@@H](C)CN(Cc1ccccc1F)[C@H](C)CO2`, for which the inhibition was 2.28%.

As to `C[C@@H]1CN([C@H](C)CO)S(=O)(=O)c2ccc(C#CCN(C)C)cc2O[C@@H]1CN(C)C(=O)C1CCCCC1`, the inhibition was -0.634%.

With `CCCNC(=O)C[C@H]1C[C@@H]2c3cc(NC(=O)c4ccc5c(c4)OCO5)ccc3O[C@@H]2[C@@H](CO)O1`, the inhibition was -7.26%.

For `COc1ccc(NC(=O)C2=NNC(=O)CC2)cc1S(=O)(=O)N1CCCCC1`, the inhibition is 25.4% (active).

`COc1ccccc1C(=O)Nc1ccc(C)c(S(=O)(=O)N2CCCCC2)c1`: the inhibition was -5.07%.

Consider `CCOc1ccc(OCc2ccc(C(=O)N(C)c3ccccc3)o2)cc1`, for which the inhibition was 27.6% (active).

Consider `C[C@H](O)C#Cc1ccc2c(c1)O[C@@H](CN(C)C(=O)C1CCCCC1)[C@H](C)CN([C@@H](C)CO)S2(=O)=O`, for which the inhibition was -1%.

`CN(C)C(=O)c1cccc(-c2ccc3c(c2)[C@@H]2[C@@H](CCN2Cc2nccs2)[C@@H](CO)N3)c1`: the inhibition is 0.288%.

For `Cc1ccc(S(=O)(=O)NCC[C@H]2CC[C@H](NC(=O)c3ccccn3)[C@H](CO)O2)cc1`, the inhibition is 0.367%.

For `CCCN1C[C@@H](C)[C@@H](OC)CN(C)C(=O)c2ccc(NS(C)(=O)=O)cc2OC[C@@H]1C`, the inhibition was 0.769%.

Turning to `CCC(=O)N1[C@@H](CO)[C@@H]2c3ccccc3N(C(=O)c3ccccc3F)C[C@@H]21`, the inhibition was -0.466%.

For the compound `O=C(c1ccc(F)cc1)N1CCCCN2[C@@H](CO)[C@H](c3ccc(-c4ccccc4)cc3)[C@@H]2C1`, the inhibition was 1.69%.

Turning to `C[C@@H]1CN([C@H](C)CO)C(=O)Cc2cc(NS(=O)(=O)c3cccs3)ccc2O[C@H]1CN(C)C(=O)Nc1ccc2c(c1)OCO2`, the inhibition was 2.77%.

Consider `C=CC1=C(C(=O)O)N2C(=O)[C@@H](NC(=O)/C(=N/OCC(=O)O)c3csc(N)n3)[C@H]2SC1`, for which the inhibition was 71% (active).

`Cc1ccc(S(=O)(=O)NCC[C@H]2CC[C@H](NC(=O)c3ccccn3)[C@@H](CO)O2)cc1`: the inhibition is 1.02%.

Take `CCCc1cn(CC[C@@H]2CC[C@H](NS(=O)(=O)c3ccccc3Cl)[C@H](CO)O2)nn1`: the inhibition is -0.55%.

For the compound `C[C@H]1CN([C@@H](C)CO)C(=O)Cc2cc(NC(=O)c3ccncc3)ccc2O[C@@H]1CN(C)C(=O)Nc1ccccc1`, the inhibition is 3.86%.

For the compound `N#C[C@H]1[C@@H](c2ccc(-c3ccccc3F)cc2)[C@H](CO)N1C(=O)c1ccccn1`, the inhibition was -0.127%.

As to `CCCNC(=O)Nc1ccc2c(c1)C(=O)N(C)C[C@H](OC)[C@H](C)CN[C@@H](C)CO2`, the inhibition was 1.64%.

For `CCCOc1ccc(F)cc1-c1cc(C(=O)NCc2ccc(F)cc2)[nH]n1`, the inhibition was 4.69%.

Turning to `CCOC(=O)CSC1=C(C#N)C(c2sccc2C)CC(=O)N1` (stereo unspecified), the inhibition is -0.988%.

Turning to `Cc1noc(C)c1S(=O)(=O)Nc1ccc2c(c1)C(=O)N([C@@H](C)CO)C[C@@H](C)[C@H](CN(C)Cc1ccc(-c3ccccc3)cc1)O2`, the inhibition was -0.726%.

Regarding `C[C@H]1CN([C@@H](C)CO)C(=O)c2cccc(NC(=O)Nc3cccc4ccccc34)c2O[C@@H]1CN(C)C(=O)NC1CCCCC1`, the inhibition was 0.764%.

In the case of `CNC(=O)C[C@H]1CC[C@H]2[C@H](COc3ccc(NC(=O)Nc4cccc(C)c4)cc3C(=O)N2C)O1`, the inhibition was -0.336%.

Source of the values: PubChem BioAssay AID602405 (Broad Institute, 2012).
